Test results from ChEMBL document CHEMBL4513146, “CO-ADD screening of Karazin Kharkiv National University (Ukraine) compounds”.
Results with a measured potency or affinity are listed apart.

test system: Staphylococcus aureus; conditions: Concentration 32 ug.mL-1;; ASSAY_TEST Inhibition of Bacterial Growth; detection method Absorption (OD600); MEDIA CAMHB; plate type 384well; NBS; CORNING #3640; time 18 hr

Row | Structure (SMILES) | Inhibition [%]
1 | CC(C)NC(=O)CSc1nnc2c(=O)n(-c3ccccc3)ccn12 | -3.39
2 | O=c1c2nnc(SCc3cccc(C(F)(F)F)c3)n2ccn1-c1ccc(Br)cc1 | 11.27
3 | COc1ccc(NC(=O)C(C)Sc2nnc3c(=O)n(-c4cccc(OC)c4)ccn23)cc1 (stereo not given) | 6.45
4 | COc1ccc(NC(=O)Cn2nc3ccc(-c4ccccc4)nn3c2=O)cc1 | 6.57
5 | Cc1ccc(NC(=O)Cn2nc3ccc(SCc4ccc(Cl)cc4)nn3c2=O)cc1 | -0.24
6 | CCOC(=O)c1ccc(NC(=O)Cn2nc3ccc(-c4ccc(Cl)cc4)nn3c2=O)cc1 | 7.47
7 | Cc1ccc(C)c(Cn2nc3c(=O)n(-c4cccc(Cl)c4C)ccn3c2=O)c1 | -0.35
8 | Cc1ccc(NC(=O)CSc2nc3ccccc3n3cnnc23)c(C)c1 | -8.66
9 | Cc1ccc(NC(=O)Cn2nc3ccc(SC(C)(C)C)nn3c2=O)c(Cl)c1 | -0.06
10 | O=C(Cn1nc2c(Sc3ccccc3)nccn2c1=O)Nc1cccc(Cl)c1F | 9.57
11 | CCOC(=O)c1ccccc1NC(=O)Cn1nc2c3cc(-c4ccc(Cl)cc4)nn3ccn2c1=O | 7.33
12 | CCOc1ccccc1NC(=O)Cn1nc2c3cc(-c4ccc(OC)cc4)nn3ccn2c1=O | 2.23
13 | CCc1ccc(NC(=O)Cn2nc3cc(C)nc(Nc4ccc(F)c(C)c4)n3c2=O)cc1 | 4.65
14 | Cc1nnc2c(S(=O)(=O)N(Cc3ccc(F)cc3)c3ccc(Cl)cc3)cccn12 | 5.21
15 | Cc1cc(C)cc(Oc2nc3ccccc3n3c(=O)n(CC(=O)Nc4ccc5c(c4)OCO5)nc23)c1 | 0.02
